Bioassay records from PubChem.
CHX counter = counter-screen for Shiga toxin inhibitors: cycloheximide protein synthesis inhibition; max response, %; cell reporter, cycloheximide protein synthesis inhibition counterscreen; 300,000 compounds, 12% hits; in the data active = max response mostly above about 13%, no sharp cut-off; inactive = mostly below about 14%; note: read at 38.3 µM for the half of the compounds with a filed dose
Lassa entry inh = inhibitors of Lassa virus binding or cell entry; Lassa virus pseudotype entry inhibition, cell reporter; Potency, µM (highest dose often 37.9 µM), hits mostly inhibitors; 300,000 compounds, 1.2% hits; calls by dose curve; tested in HEK293 cells; note: nearly all actives have a fitted effect of over 50% in size
Shiga toxin inh = inhibitors of Shiga toxin in Vero cells | AID 2315 | 290,000 compounds, 9.2% hits | Vero cells, Shiga toxin protein synthesis inhibition reporter | inhibition, % at 38.7 µM; in the data active = inhibition mostly above about 28%, no sharp cut-off; inactive = mostly below about 43%
Marburg entry inh = blocks Marburg virus binding to or entry into cells | Marburg virus pseudotyped entry inhibition, cell reporter | Potency, µM (top dose mostly 37.8 µM), most hits filed as inhibitors | 300,000 compounds, 1.8% hits | AID 540276; calls by dose curve; tested in HEK293 cells
Numbers stand for hits; i = inactive; ? = inconclusive; nt = no result given; + = active, no number. An excerpt weighted towards active compounds, which were near 12% of everything screened.

SMILES	CHX counter	Lassa entry inh	Shiga toxin inh	Marburg entry inh
N#C/C(=C/c1cccs1)c1ccccn1	35	nt	73	nt
CC(C)N1CC(O)=C(c2nc3ccccc3[nH]2)C1=N	52	?	77	?
FC(F)(F)c1ccnc(N2CCN(Cc3cnc(-c4ccccc4)[nH]3)CC2)c1	63	i	61	?
CCOC(=O)/C=C/C(=O)Nc1ccccc1-c1ccccc1NC(=O)/C=C/C(=O)OCC	33	13µM	i	?
O=C(COc1ccc2oc(-c3ccco3)cc(=O)c2c1)N1CCCCC1	i	nt	i	nt
COC(=O)c1ccccc1NC(=O)CN1CCN(C23CC4CC(CC(C4)C2)C3)CC1	i	?	i	5.8µM
CC(=O)Cc1nsc(NC(=O)c2ccc(-c3ccc(F)cc3)o2)n1	16	i	i	i
COc1cc(NC(=O)c2cc(-c3cccs3)on2)cc(OC)c1OC	i	?	i	?
COC(=O)c1cccc(CSc2nc3ccccc3[nH]2)c1	39	?	92	?
CCN(CC)c1ccc(C(=O)Nc2cccc(F)c2)cc1	28	?	i	?
COc1ccc2nc(C)cc(Nc3ccc(C(=O)O)cc3)c2c1	i	nt	i	nt
Cc1ccc(SCc2nc(N)nc(Nc3ccccc3C)n2)cc1C	i	nt	i	nt
Cc1ccc(C(=O)Nc2ncc(Cc3ccccc3)s2)o1	42.3	?	80.4	5.17µM
CCn1nccc1C(=O)Nc1ccc(C)c(C)c1	34.0	nt	62.4	nt
O=S(=O)(Nc1cccc(-c2ccc(N3CCCCC3)nn2)c1)c1cccs1	nt	i	nt	nt
CCOc1ccccc1C1C(C(=O)N2CCCCC2)=C(C)Nc2nc3ccccc3n21 (stereo not drawn)	nt	i	nt	i
CC(=O)Nc1ccc(S(=O)(=O)N2CCN(c3cc(C(F)(F)F)ccn3)CC2)cc1	i	?	i	i
COc1cccc(NC(=O)C(=S)NC2CCCCC2)c1	50	?	106	?
O=c1[nH]c(SCCN2CCOCC2)nc(O)c1-c1ccccc1	i	i	i	i
O=C(OCc1ccc(Cl)cc1)c1ccccc1C(=O)c1ccccc1	21	i	i	?
COc1ccc(/C=C/C(=O)c2ccc(Cl)cc2)c(OC)c1	43.3	i	80.0	?
CCNc1nc(NCC)nc(N/N=C/c2ccc(N(C)C)cc2)n1	i	i	i	?
Cc1cc(C)nc(N2CCC(C(=O)NCc3ccccc3F)CC2)n1	i	i	i	i
COC(=O)c1c(-c2ccccc2)csc1NC(=O)c1ccco1	70.7	?	153.3	?
Cc1onc(-c2c(F)cccc2Cl)c1C(=O)O/N=C(\N)c1ccc([N+](=O)[O-])o1	i	i	36	i
SMILES	CHX counter	Lassa entry inh	Shiga toxin inh	Marburg entry inh
COc1ccc(NC(=O)C(NS(=O)(=O)c2cccc3nsnc23)C(C)C)cc1 (stereo not drawn)	nt	i	nt	i
Cc1cc(SCC(=O)c2ccccc2)n2ncc(-c3ccccc3)c2n1	61	nt	67	nt
O=C(CNc1ccccc1C(=O)O)c1ccccc1	18.2	i	i	i
COC(=O)C1CCN(Cc2nnc(-c3ccccc3)o2)CC1	24.0	i	58.6	?
CC(C)C(=O)Nc1ccccc1C(=O)OCC(=O)c1ccc2c(c1)OCCO2	38	i	64	?
COC(=O)c1ccc(C2NCCc3cc(OC)c(OC)cc32)cc1 (stereo not drawn)	i	i	i	?
Cc1cccc(N2CCN(C3CCCCC3NS(=O)(=O)c3ccccc3)CC2C)c1 (stereo not drawn)	i	nt	i	nt
O=C(Nc1ccc(NC(=O)c2cccs2)cc1)c1ccc2c(c1)OCCO2	i	nt	i	nt
CC(=O)Nc1nc2ccc(C(=O)NC3CCCCC3)cc2s1	i	i	i	i
Fc1ccccc1N1CCN(c2nccn3nc(-c4ccc(Br)cc4)cc23)CC1	nt	i	nt	i
COc1ccccc1N1CCN(C(=O)c2ccc3nc(-c4ccco4)c(-c4ccco4)nc3c2)CC1	i	?	i	21µM
Cc1ccc(C)c(N2CC(C(=O)O)CC2=O)c1 (stereo not drawn)	i	i	i	i
CC(NC(=O)COC(=O)c1ccco1)C12CC3CC(CC(C3)C1)C2 (stereo not drawn)	i	nt	i	nt
OC(CSc1ccccc1)CN1CCN(c2ccc(Cl)cc2)CC1 (stereo not drawn)	nt	?	nt	i
NC(=O)[C@H]1CCCN1C(=O)[C@H](Cc1cnc[nH]1)NC(=O)[C@@H]1CCC(=O)N1	i	nt	i	nt
O=C(NCC1CCCO1)C1CC(=O)N(c2ccc(Cl)cc2)C1 (stereo not drawn)	i	i	i	?
COc1cc(C2c3cc4c(cc3OC(N3CCCCC3)C2C)OCO4)cc(OC)c1O (stereo not drawn)	nt	?	nt	i
CCc1nc2ccc(C(=O)NC3CCC(C)CC3)cc2nc1CC (stereo not drawn)	i	nt	i	nt
Cc1ccc(/C=C/C(=O)NCCc2ccccc2)o1	40	i	77	?
CC(C)c1ccc(Nc2nnns2)cc1	i	?	i	i
CC(=O)c1cccc(OCc2cc(C(=O)N3CCC(N4CCCCC4)CC3)no2)c1	i	nt	i	nt
Cc1cccc(OCC(=O)Nc2ccc3c(C)cc(=O)oc3c2)c1	i	i	i	i
CCOc1ccc(-c2nn[nH]n2)cc1	i	i	i	i
O=C(CN1CCN(CC(=O)Nc2ccccn2)CC1)Nc1ccccn1	i	i	i	i
N=C1C(c2nc3ccccc3c(=O)[nH]2)=C(O)CN1CCO	i	i	i	i
SMILES	CHX counter	Lassa entry inh	Shiga toxin inh	Marburg entry inh
COc1cccc(OCCCn2cc(/C=C3/C(=N)N4C=C(C)SC4=NC3=O)c3ccccc32)c1	19	?	50	?
O=C(O)CC/C(=C\c1ccc(N2CCOCC2)c([N+](=O)[O-])c1)c1nc2ccccc2s1	11	nt	i	nt
CC(C)OCCCNc1ncnc2c1[nH]c1ccccc12	16	?	i	?
COC(c1ccccc1)c1nnc(CCC(=O)NCc2ccc3ncccc3c2)o1 (stereo not drawn)	i	i	i	i
CCOc1ccc2nc(N3CCC(C(=O)N4CCN(C5CCCCC5)CC4)CC3)sc2c1	47.8	i	63.8	i
N#CCC(=N)N1CCN(c2ccccc2Cl)CC1	i	i	+	i
COc1ccc(/C=C/c2cc(C(=O)O)c3ccccc3n2)cc1	14.6	?	i	?
Cc1ccc2nc(-c3cccc(S(=O)(=O)N4CCCC4)c3)cn2c1	16.7	nt	i	nt
O=C(/C=C/c1ccc(/C=C/C(=O)Nc2ccc(C3=NCCN3)cc2)cc1)Nc1ccc(C2=NCCN2)cc1	i	nt	i	nt
CCCCN(C(=O)c1ccc(Cl)c(S(=O)(=O)N2CCOCC2)c1)c1c(N)n(CCC)c(=O)[nH]c1=O	i	nt	i	nt
CCOC(=O)c1sc(-c2ccccc2)cc1N	58.8	i	115.7	i
FC(F)(F)c1cccc(-c2noc(CN3CCOCC3)n2)c1	i	i	i	i
CCOc1ccc(N2CC(O)(c3cccs3)[N+]3=C2CCCC3)cc1 (stereo not drawn)	i	i	i	5.62µM
Cc1ccc(NC(=O)c2cc(-c3cccs3)on2)cc1	38	i	131	?
NC(=O)c1ccsc1NC(=O)Cc1ccc([N+](=O)[O-])cc1	31	nt	i	i
CN(Cc1nc(C(c2ccccc2)c2ccccc2)no1)CC1COCCO1 (stereo not drawn)	15	?	i	i
Cc1nc2ccccc2c(C)c1CC(=O)OC(C)C(=O)NC1(C#N)CCCCC1 (stereo not drawn)	nt	i	nt	i
CCOc1ccc(NC(=O)CCc2nc3cccnc3n2Cc2ccc(OC)cc2)cc1	nt	i	nt	i
CCOC(=O)CNC(=O)CSc1cc(C)nc2ccc(OC)cc12	29	i	72	i
